Sampled rows, rich in hits. Any-hit rate of the full collection: about 12%.
Pf growth 96h – P. falciparum growth inhibition at 96 hours | AID 504834 | actives 6.9% (n = 320,000) | P. falciparum luciferase reporter growth, 96 h | Potency, µM (doses to about 28.7 µM), inactives show at the top dose activity change, negative = inhibition, most hits filed as inhibitors; note: % is set by controls: 0 for no effect and ±100 for the full control effect
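Parasite growth measured via integrated firefly luciferase reporter in P. falciparum. Infected erythrocytes at 2% hematocrit, 0.05% parasitemia final were treated 96 hours at 37 C under 5% CO2, and luminescence was read.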
HCV inh – inhibitors of hepatitis C virus infection; AID 651820; actives 3.4% (n = 340,000); Huh7.5.1 HCVcc-Cre infection, luciferase reporter, 44 h; Potency, µM (top dose mostly 41.8 µM), for the others: at the top dose activity change, negative = inhibition, hits mostly inhibitors; note: % is set by controls: 0 for no effect and ±100 for the full control effect
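A cell-based infection assay in which seeded cells (1,000 per well) receive test compound after 4 h, are inoculated with HCVcc-Cre at approximately 0.5 moi, and are incubated 44 h before luminescence detection.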
SARS PLpro yeast – inhibitors of SARS-CoV papain-like protease in yeast | AID 485353 | Potency, µM (doses to about 32.9 µM), without a hit: top-dose activity, positive = growth rescue, most hits filed as activators | actives 0.19% (n = 330,000) | S. cerevisiae expressing SARS-CoV PLpro, growth rescue; calls by dose curve; note: 0% is about no effect; nearly all actives have a fitted effect of over 55% in size
NS1 function inh – blocks influenza NS1 protein function; Potency, µM (doses to about 46.1 µM), for inactives: at the top dose activity, positive = more growth; actives 0.4% (n = 270,000); calls by dose curve; note: actives are rising curves; nearly all actives have a fitted effect of over 50% in size
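Read-out: OD600 growth recovery of NS1-expressing budding yeast. Cells grown overnight at 30C in -URA glucose medium, washed, resuspended and diluted 1:100 in 2% galactose assay medium, pH 6.0. Same strain lacking NS1 served as positive control.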
Pf growth 48h – inhibits P. falciparum growth in the first generation, 48 h | AID 504832 | actives 5.9% (n = 310,000) | P. falciparum luciferase growth in erythrocytes, 48 h | Potency, µM (doses to about 28.7 µM), without a hit: at the highest dose activity change, negative = inhibition, hits mostly inhibitors; note: % is set by controls: 0 for no effect and ±100 for the full control effect
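Firefly luciferase activity from engineered P. falciparum reports growth; inhibitors lower the luminescent signal. Cultures contained 2% hematocrit erythrocytes at 0.1% final parasitemia.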
AMA1 RON2 block – inhibitors of Plasmodium falciparum AMA1-RON2 interaction. AlphaScreen AMA1-biotinylated RON2 peptide binding. Potency, µM (doses to about 58.2 µM), for inactives: at the highest dose activity change, negative = inhibition, actives largely listed as inhibitors. actives 0.2% (n = 360,000);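 note: 0% = vehicle wells and -100% = peptide control; nearly all actives have a fitted effect of over 45% in size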
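AMA1 (3D7) with his tag at 25 nM final met compounds first, then biotinylated RON2 peptide at 25 nM; detection used donor plus acceptor beads, 10 µg/mL apiece, read by AlphaScreen after 30 min at room temperature.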
The depositor's hits bear a star; i = inactive; ? = inconclusive; nt = not tested or not shown; [ ] = another dose, or the depositor's remark. Unless noted, calls come from the whole dose curve; as a rule, active = well fitted curve in the direction sought with a large enough effect; inconclusive = small, poorly fitted or top-dose-only effect, or another doubt; inactive = no such curve, though single readings can be large; an effect the other way counts as inactive or inconclusive. Potency is the fitted concentration of half-maximal effect.

SMILES | Pf growth 96h | HCV inh | SARS PLpro yeast | NS1 function inh | Pf growth 48h | AMA1 RON2 block
CCOc1ccc(C2CC(c3cccc(OC)c3OC)n3nnnc3N2)cc1Cl (stereo not given) | 5.5% | 11.2µM* | 1.9% | -11.1% | 11.7µM* | 1.2%
CCOC(=O)C1(Cc2ccc(Cl)cc2)CCN(C(=O)c2sc(C)nc2C)CC1 | ? | 11.2µM* | 0.1% | -2.2% | ? | -10.2%
CSCC[C@H](NC(=O)OC(C)(C)C)c1nnc(SCc2ccccc2)o1 | -13.3% | -5.4% | -4.2% | -40.8% | 6.57µM* | -0.6%
COc1ccc2cc1Oc1cc3c(cc1OC)CC[N+](C)(C)C3Cc1ccc(cc1)Oc1c(OC)c(OC)cc3c1C(C2)[N+](C)(C)CC3 (stereo not given) | -0.2% | nt | nt | nt | 3.9% | nt
O=C1C=C(Nc2ccc(F)cc2)c2ccccc2C1=O | 1.04µM* | ? | -0.6% | nt | 1.85µM* | 4.3%[11.6 µM]
COc1ccccc1C(=O)NNC(=O)c1csc(N2CCOCC2)n1 | 6.5% | 4.0% | nt | nt | ? | 101.3%
COc1cc([C@H]2c3c(cc(OC)c(O)c3OC)C[C@@H](CO)[C@@H]2CO[C@@H]2O[C@H](CO)[C@@H](O)[C@H](O)[C@H]2O)cc(OC)c1O | 46.4% | 9.6% | -7.2% | nt | 11.3% | -2.0%
COc1ccc2cc(CCNS(=O)(=O)c3ccc(NC(C)=O)cc3)c(=O)[nH]c2c1 | -12.8% | 4.8% | 2.5% | -10.9% | -9.3% | 24.3%
O=C(NCC1CCCO1)c1ccc(C(=O)NCC2CCCO2)cc1 (stereo not given) | 0.465µM* | 17.2% | 0.3% | -0.4% | 42.6% | -2.7%
CCN(CC)CCN(C(=O)c1ccc2c(c1)CCCC2)c1nc2c(C)cccc2s1 | ? | ? | -2.6% | -48.5% | 9.28µM* | -16.3%
CC(=O)N1CCCC(c2cc(C(=O)Nc3ccccc3)no2)C1 (stereo not given) | nt | nt | nt | nt | nt | -2.1%
Cc1cc(NC(=O)CCC(=O)N(c2ccccc2)C(C(=O)NC(C)(C)C)c2ccccc2Cl)no1 (stereo not given) | -18.4% | 15.6% | 1.3% | 26.8% | 13.1µM* | -4.8%
Cc1ccc(C)c(N2CC(C(=O)Nc3cc(C)on3)CC2=O)c1 (stereo not given) | -0.9% | 3.3% | -1.9% | 3.4% | 12.9% | -9.7%
CCOC(=O)Cn1cc(Cl)cc(C(=O)Nc2ccccc2)c1=O | -0.5% | ? | 0.0% | -2.4% | 20.4% | 1.9%
COc1cccc(C(=O)N/N=C/c2ccc(OC)c(COc3ccccc3C(N)=O)c2)c1 | ? | ? | 0.2% | -27.1% | ? | -5.7%
CCOc1ccc(S(=O)(=O)NCCC(=O)NC2CCCCC2)cc1 | 4.0% | 0.4% | -1.8% | nt | 2.0% | -30.6%
Cn1c(=O)c2c(nc(CN3CCN(Cc4ccccc4)CC3)n2Cc2ccccc2)n(C)c1=O | ? | 10.6% | -5.6% | -4.3% | ? | nt
Cc1nc2ccc([N+](=O)[O-])cc2c(=O)n1Cc1ccc([N+](=O)[O-])cc1 | -16.6% | 5.0% | -5.9% | -3.0% | 14.6% | -2.0%
O=C(Cc1ccccc1)NCC1CCCO1 (stereo not given) | -35.6% | 18.9% | -0.5% | 6.8% | nt | -0.5%
COc1ccc(/C=N\Nc2ncc(F)c(N3CCOCC3)n2)cc1OC | ? | 6.2% | 0.9% | -7.3% | ? | 12.6%
COc1cc(C2NC(=O)NC(O)(C(F)(F)F)C2C(=O)c2ccc(Cl)cc2)ccc1O (stereo not given) | 44.6% | 20.1% | 1.3% | 1.2% | 6.2% | -12.4%
Cc1cc(NC(=O)CN2CCc3ccccc3C2)nc2c1c(=O)oc1ccccc12 | ? | 7.6% | -2.8% | -33.3% | 10.4µM* | -0.8%
NC1=NC(c2ccccc2C(F)(F)F)N(c2ccc(F)c(Cl)c2)C(N)=N1 (stereo not given) | 8.8% | -5.5% | 0.1% | -3.6% | 1.85µM* | -10.8%
Cc1csc(NC(=O)c2ccco2)n1 | -9.5% | 0.9% | 1.0% | -1.8% | 10.6% | 17.5%
COc1ccc(OC)c(-c2cc(C(=O)Nc3c(C)nn(Cc4ccccc4C)c3C)no2)c1 | 17.1% | 3.16µM* | -17.2% | -49.2% | 5.22µM* | -3.0%
SMILES | Pf growth 96h | HCV inh | SARS PLpro yeast | NS1 function inh | Pf growth 48h | AMA1 RON2 block
O=C(c1ccco1)N1CCN(Cc2nnnn2C2CCCCC2)CC1 | 32.2% | 12.5% | 0.2% | 13.3% | -7.2% | -10.1%
NC1=NC(=O)/C(=C/c2ccc(Br)cc2)S1 | 2.33µM* | 11.7% | -0.2% | 0.0% | 12.6% | -0.6%
O=C(NCCN1CCOCC1)c1c(O)nc2ccccn2c1=O | 15.0% | 21.5% | -2.9% | -12.4% | 18.9% | 18.9%
CC1(C)NC(=O)N(CCSc2ccc(Cl)cc2)C1=O | ? | 6.6% | 0.9% | -5.7% | nt | 9.8%
O=C(CCN1C(=O)S/C(=C\c2ccccc2)C1=O)NC1CCS(=O)(=O)C1 (stereo not given) | 11.7µM* | 5.0% | ? | -3.0% | -6.8% | -6.0%
CCc1cc(C(=O)c2ccc(OC)cc2)c(NC(=O)CN2CCCCC2)s1 | 3.7µM* | 9.8% | 0.7% | 2.9% | 3.7µM* | 12.7%
CC(=O)OCCn1c(C)[n+](CCOC(C)=O)c2cc(Cl)c(Cl)cc21 | ? | 11.4% | 0.3% | nt | ? | -1.0%
Nc1c(C(=O)NCc2ccccc2)nnn1Cc1ccccc1 | -30.0% | 15.7% | -2.0% | -15.3% | nt | 2.3%
COc1ccccc1CCNC(C)CCc1ccc(O)cc1 (stereo not given) | 2.6% | 3.6% | -0.3% | -4.7% | -2.6% | 5.9%
Cc1cccc(Nc2nc(N)c([N+](=O)[O-])c(N3CCN(C)CC3)n2)c1 | ? | ? | 11.8% | 0.1% | ? | 2.2%
CC(=O)Nc1sc2c(c1-c1nc3ccccc3s1)CCN(C(C)C)C2 | 4.15µM* | 8.91µM* | 4.3% | -5.1% | 3.7µM* | 3.7%
Cc1ccc(NC(=O)CSc2nnc(CNC(=O)c3ccco3)n2C)cc1C | 13.1µM* | -23.0%[8.37 µM] | 2.0% | nt | -7.5% | 5.1%
Cc1ccc(/C=C/c2onc(C)c2S(=O)(=O)N2CCC(C(=O)N3CCCCC3)CC2)cc1 | -13.1% | 8.2% | 1.1% | 11.8% | ? | -8.1%
COc1ccccc1-[n+]1c(C)cc(/C=C2\Sc3ccccc3N2C)cc1C | 0.586µM* | ? | -23.3% | -116.6% | 0.928µM* | -0.7%
COc1cc2c(=O)n(Cc3ccccc3)c(=O)n(CC(=O)NCc3ccco3)c2cc1OC | 3.7µM* | ? | -1.1% | -3.2% | ? | -2.8%
COC(=O)c1scc(C)c1S(=O)(=O)Nc1ccc(C)cc1 | 11.7µM* | 0.0% | -1.5% | -5.9% | ? | -9.3%
CC(C)(C)C(=O)Nc1sc2c(c1-c1nc3ccccc3[nH]1)CCCC2 | ? | ? | -0.9% | 13.5% | 9.28µM* | 15.9%
O=C(NC1C=CS(=O)(=O)C1)c1sc2ccccc2c1Cl (stereo not given) | nt | ? | 4.0% | -6.6% | 8.28µM* | -0.3%
CCN(CC)CCOC(=O)/C=C/c1ccccc1 | 81.2% | 6.6% | -0.2% | 1.1% | 56.9% | -2.2%
